# Reference: PubChem BioAssay
# “And” between values parts separate entries of the source, which are not always exact repeats. Identical values can stand only once. The source made the active and inactive calls.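 Rule for the calls, unless noted: active = thallium flux through the channel raised or lowered by more than 3 SD from vehicle-only wells, actives on both sides; inactive = the rest.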
# Columns and labels:
# [1] = target: 6-phosphogluconate dehydrogenase, decarboxylating (Homo sapiens) (UniProt P52209); test: 6PGD enzyme inhibitors, primary screen, biochemical, human, recombinant enzyme, NADPH absorbance (AID 1159550;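 active = at least 20% inhibition of 6-phosphogluconate dehydrogenase activity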); settings: recombinant 6PGD, NADPH absorbance 341 nm; at 10 µM; stronger effect = higher value
# [2] = Cy5 fluorescence interference with SSB-bound oligo, artefact control for HCV NS3 helicase inhibitor project, biochemical, NIH Clinical Collection, E. coli SSB (AID 743268; call rule not given here)
# [3] = system: Hepatitis C virus NS3 helicase; test: HCV NS3 helicase inhibitors, primary screen, biochemical, fluorescence polarization, NIH Clinical Collection (AID 743270; call rule not given here); settings: NS3 helicase binding to Cy5-dT15 DNA, stronger effect = higher value, concentration not given here
# [4] = target: Single-stranded DNA-binding protein (Escherichia coli (strain K12)) (UniProt P0AGE0); test: E. coli SSB displacement from DNA, counter-screen for HCV NS3 helicase inhibitor project, biochemical, fluorescence polarization, NIH Clinical Collection (AID 743271; in the data active = inhibition above about 28%); settings: stronger effect = higher value, concentration not given here
# [5] = fluorescence interference in NS3h assay format, artefact control for HCV NS3 helicase inhibitor project, biochemical, NIH Clinical Collection (AID 743272; call rule not given here;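 note: HCV NS3 helicase with a Cy5 labelled single stranded DNA probe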); settings: fluorescence interference counterscreen, stronger effect = lower value
# [6] = modulation of C. elegans fzo-1 (AID 1259413; call rule not given here;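 note: fzo-1 mutant C. elegans worms in liquid wells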); settings: C. elegans fzo-1 modulator screen, mean read-out; stronger effect = higher value
# [7] = differential killing of epithelial or mesenchymal cells, primary screen, imaging, PC-3E GFP, TEM4-18 mCherry, co-culture (AID 1345086;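 active = compounds killing one labelled cell type while sparing the other, by normalised counts and ratio limits, not self-fluorescent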;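 for all read-outs here: cells exposed to compound for 72 h before imaging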;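 for red/green cell ratio (normalised): normalised mesenchymal count divided by normalised epithelial count so high means epithelial killing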); settings: imaging cell counts, at 1 µM; for red/green cell ratio (normalised): actives lie on both sides, counts scaled to control wells, 1 = unselective
# [8] = survival rescue of mitochondrial mutant cells in low glucose, primary screen, MELAS cybrids, Rieske KO mouse fibroblasts, CellTiter-Glo (AID 1508586;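 active = mean z-score across replicates of 1.96 or higher in either the MELAS or the Rieske mutant cell line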;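 note: z relative to plate mean and SD of compound and empty wells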)
# [9] = target: NAD(+) hydrolase SARM1 (Homo sapiens) (UniProt Q6SZW1); test: SARM1 TIR NADase inhibitors, cell lysate, NAD-Glo luminescence (AID 1508614;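 active = compound whose remaining NAD level is above about 45 nM, limit read from the data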;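 note: higher remaining NAD means stronger inhibition of SARM1 NADase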); settings: SAM-TIR HEK293T lysate NADase, at 1 µM, stronger effect = higher value
# [10] = target: Mitogen-activated protein kinase 7 (Homo sapiens) (UniProt Q13164); test: ERK5 transactivation activators in reporter cells, primary screen, cell-based, HTS (AID 1508626;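 active = luciferase signal above three times the same-plate solvent-only control wells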;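 note: luciferase driven by Gal4-ERK5 fusion binding five Gal4 sites before minimal TATA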); settings: HeLa Gal4-ERK5 transactivation, 18 h, at 5 µM, stronger effect = higher value
# [11] = viability rescue of complex I mutant cybrids, primary screen, cell-based, galactose medium, ATP luminescence (AID 1645843;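 active = z-score of at least 1.8 in each of two replicates, scored against plate mean and spread of sample wells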;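 note: positive z means more ATP and so rescue of galactose-driven cybrid death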); settings: complex I mutant cybrid cells, 72 h, stronger effect = higher value
# F380Y = test: modulators of BK channel variants, profiling panel, selectivity assay, cell-based, U2OS BacMam, thallium flux, beta subunits (AID 1259406); settings: at 30 µM;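 note: initial slope of Thallos dye fluorescence rise after thallium is added; log ratio against the mean of 0.3% DMSO vehicle wells on the same plate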
# F380Y/beta2Delta = test: as above; settings: at 30 µM
# [12] = target: Calcium-activated potassium channel subunit alpha-1 (Homo sapiens) + Leucine-rich repeat-containing protein 26 (Homo sapiens) (UniProt Q12791+Q2I0M4); test: as above; settings: F380Y/Slo1WT/gamma1, at 30 µM
# R275C = test: as above; settings: at 30 µM
# R275C/beta1 = test: as above; settings: at 30 µM
# R275C/beta2Delta = test: as above; settings: at 30 µM
# [13] = liver-stage malaria parasite growth inhibition, primary screen, cell-based, HepG2, luciferase luminescence, HepG2 viability (AID 624349; in the data active = parasite load remaining mostly below about 12%, no sharp cut-off; inactive = mostly above about 10%;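 note: 100% = mean of DMSO negative control wells on the same plate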); settings: P. berghei liver stage in HepG2, luciferase luminescence, concentration not given here; parasite load remaining: stronger effect = lower value; viability: measured here: HepG2 viability without parasites
# [14] = sensitizers of A549 cells to miR-34 induction, primary screen, imaging, A549 dox-inducible miR-34, nuclei and caspase counts (AID 1347080;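 active = compounds whose cell count with miR-34 switched on is under 0.7 times the count with it off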); settings: A549 miR-34 inducible, Hoechst nuclei count, 48 h
# [15] = measured here: epithelial PC-3E GFP cell survival
# [16] = measured here: mesenchymal TEM4-18 mCherry cell survival
# [17] = MELAS cybrid survival, CellTiter-Glo 48 h, stronger effect = higher value
# [18] = Rieske KO mouse fibroblast survival, CellTiter-Glo 72 h
# [19] = stronger effect = lower value, cell number ratio, induced over uninduced
# [20] = measured here: relative caspase fold change +Dox/-Dox
# [21] = measured here: total cells with miR-34 induction, stronger effect = lower value
# [22] = measured here: total cells without miR-34 induction
# Chain of Mitogen-activated protein kinase 7 (Homo sapiens) (Q13164 whole entry, looked up, the tested form may be a part): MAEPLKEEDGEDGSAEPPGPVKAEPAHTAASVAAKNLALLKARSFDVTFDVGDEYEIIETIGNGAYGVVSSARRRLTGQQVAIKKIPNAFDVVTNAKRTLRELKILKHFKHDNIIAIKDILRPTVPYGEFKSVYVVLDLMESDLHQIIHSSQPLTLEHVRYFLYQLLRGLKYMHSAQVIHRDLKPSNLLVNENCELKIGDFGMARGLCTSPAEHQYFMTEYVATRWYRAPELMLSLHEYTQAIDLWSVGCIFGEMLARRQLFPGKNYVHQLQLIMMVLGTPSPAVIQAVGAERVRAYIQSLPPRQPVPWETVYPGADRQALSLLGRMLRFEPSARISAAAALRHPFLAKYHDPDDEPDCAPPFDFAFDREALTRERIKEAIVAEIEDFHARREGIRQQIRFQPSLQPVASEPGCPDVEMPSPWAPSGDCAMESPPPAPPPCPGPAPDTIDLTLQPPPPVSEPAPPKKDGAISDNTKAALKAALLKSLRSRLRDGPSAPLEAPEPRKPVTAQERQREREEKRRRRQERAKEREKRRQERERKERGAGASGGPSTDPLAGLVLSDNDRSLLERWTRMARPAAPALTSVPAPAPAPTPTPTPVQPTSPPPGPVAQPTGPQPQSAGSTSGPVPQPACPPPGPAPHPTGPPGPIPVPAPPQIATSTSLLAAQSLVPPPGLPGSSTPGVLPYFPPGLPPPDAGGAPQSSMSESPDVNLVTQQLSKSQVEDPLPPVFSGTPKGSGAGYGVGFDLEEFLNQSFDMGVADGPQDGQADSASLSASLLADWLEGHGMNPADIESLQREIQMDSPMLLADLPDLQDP
# Chain of Calcium-activated potassium channel subunit alpha-1 (Homo sapiens) + Leucine-rich repeat-containing protein 26 (Homo sapiens) (Q2I0M4 whole entry, looked up, one chain of several): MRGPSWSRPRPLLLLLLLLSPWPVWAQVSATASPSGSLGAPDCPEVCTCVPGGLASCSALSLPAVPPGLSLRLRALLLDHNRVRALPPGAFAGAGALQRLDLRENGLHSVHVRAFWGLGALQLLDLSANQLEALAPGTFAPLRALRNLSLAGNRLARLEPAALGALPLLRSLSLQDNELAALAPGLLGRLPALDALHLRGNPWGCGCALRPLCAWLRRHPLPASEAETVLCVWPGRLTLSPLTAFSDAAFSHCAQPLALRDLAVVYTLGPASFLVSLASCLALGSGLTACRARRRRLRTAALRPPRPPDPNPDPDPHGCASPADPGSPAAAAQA
# Chain of NAD(+) hydrolase SARM1 (Homo sapiens) (Q6SZW1 whole entry, looked up, the tested form may be a part): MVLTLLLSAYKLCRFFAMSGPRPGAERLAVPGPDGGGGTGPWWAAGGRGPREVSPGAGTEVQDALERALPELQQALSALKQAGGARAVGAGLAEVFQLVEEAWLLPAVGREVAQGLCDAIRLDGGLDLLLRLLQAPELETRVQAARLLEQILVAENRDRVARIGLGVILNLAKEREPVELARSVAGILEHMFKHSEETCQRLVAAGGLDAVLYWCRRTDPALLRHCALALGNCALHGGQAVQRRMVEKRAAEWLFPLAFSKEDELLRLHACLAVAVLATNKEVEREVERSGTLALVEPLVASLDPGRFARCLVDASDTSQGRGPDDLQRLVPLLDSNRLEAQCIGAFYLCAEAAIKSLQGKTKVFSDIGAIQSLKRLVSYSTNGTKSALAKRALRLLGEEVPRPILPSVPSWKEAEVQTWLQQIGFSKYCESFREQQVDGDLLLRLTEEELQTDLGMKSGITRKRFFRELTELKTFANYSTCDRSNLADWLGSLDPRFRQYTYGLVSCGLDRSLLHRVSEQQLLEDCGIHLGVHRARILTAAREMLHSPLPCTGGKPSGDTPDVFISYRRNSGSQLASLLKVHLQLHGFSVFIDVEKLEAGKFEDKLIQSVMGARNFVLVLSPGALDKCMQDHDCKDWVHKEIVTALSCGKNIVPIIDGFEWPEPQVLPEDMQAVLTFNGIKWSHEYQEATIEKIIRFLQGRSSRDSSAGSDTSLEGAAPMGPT
# Chain of 6-phosphogluconate dehydrogenase, decarboxylating (Homo sapiens) (P52209 whole entry, looked up): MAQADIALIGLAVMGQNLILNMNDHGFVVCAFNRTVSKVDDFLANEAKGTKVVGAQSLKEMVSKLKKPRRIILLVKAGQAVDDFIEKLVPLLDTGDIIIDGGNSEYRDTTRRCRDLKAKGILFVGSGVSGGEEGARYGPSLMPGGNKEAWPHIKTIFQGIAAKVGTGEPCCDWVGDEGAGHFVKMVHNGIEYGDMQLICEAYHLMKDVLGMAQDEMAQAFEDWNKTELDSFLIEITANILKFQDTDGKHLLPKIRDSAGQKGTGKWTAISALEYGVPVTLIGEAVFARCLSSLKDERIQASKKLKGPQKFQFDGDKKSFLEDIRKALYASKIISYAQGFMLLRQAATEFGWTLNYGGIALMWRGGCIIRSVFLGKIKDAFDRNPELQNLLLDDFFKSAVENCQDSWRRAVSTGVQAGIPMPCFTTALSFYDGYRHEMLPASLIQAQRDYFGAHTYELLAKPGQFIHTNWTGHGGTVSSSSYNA
smiles,measurement,setting,value
CC(=O)Oc1ccc(-c2cc(=O)c3c(OC(C)=O)cc(OC(C)=O)cc3o2)cc1,inhibition,[1],-7.11% (inactive)
COC(=O)C1OC(=O)C2OC23C1(C)CCC1C2(C)CCC(=O)C(C)(C)C2CC(OC(C)=O)C13C (centres undefined),inhibition,[1],-6.02% (inactive)
CC(=O)N[C@H]1[C@H]([C@H](O)[C@H](O)CO)O[C@](O)(C(=O)O)C[C@@H]1O,inhibition,[1],-6.71% (inactive)
COc1ccc2c3c1O[C@H]1C[C@@H](O)C=C[C@@]31CCN(C)C2,fluorescence ratio,[2],1.03 (inactive)
same,inhibition,[3],-2.77% (inactive)
same,inhibition,[4],-3.95% (inactive)
same,fluorescence ratio,[5],1 (inactive)
same,inhibition,[1],6.78% (inactive)
same,mean signal,[6],226 (inactive)
same,red/green cell ratio (normalised),[7],1.15 (inactive)
same,normalised cell number,[7]; [15],1
same,normalised cell number,[7]; [16],1.15
same,z-score,[8]; [17],0.162 (inactive) and -0.253 (inactive)
same,z-score,[8]; [18],0.459 and -0.846
same,remaining NAD,[9],10 nM (inactive)
same,luciferase signal,[10],64 AU (inactive)
same,z-score,[11],0.28 (inactive) and 0.575 (inactive)
same,log fold change Tl+ flux,F380Y,0.0204 (inactive)
same,log fold change Tl+ flux,F380Y/beta2Delta,0.0272 (inactive)
same,log fold change Tl+ flux,[12],-0.0208 (inactive)
same,log fold change Tl+ flux,R275C,0.0192 (inactive)
same,log fold change Tl+ flux,R275C/beta1,-0.00593 (inactive)
same,log fold change Tl+ flux,R275C/beta2Delta,0.0478 (inactive)
CCN1CCN(C(=O)N[C@@H](C(=O)N[C@@H]2C(=O)N3[C@@H]2SC(C)(C)[C@@H]3C(=O)O)c2ccccc2)C(=O)C1=O,parasite load remaining,[13],50.1% (inactive) and 75.4% (inactive) and 36.6% (inactive)
same,viability,[13],89.8% and 93.5% and 71.5%
same,fluorescence ratio,[2],0.99 (inactive)
same,inhibition,[3],-3.18% (inactive)
same,inhibition,[4],-1.24% (inactive)
same,fluorescence ratio,[5],0.98 (inactive)
same,inhibition,[1],12.4% (inactive)
same,mean signal,[6],257 (inactive)
same,fold change,[14]; [19],0.928 (inactive) and 0.85 (inactive) and 0.888 (inactive)
same,fold change,[14]; [20],2.92 and 0.912 and 1.53
same,cell count,[14]; [21],10600 and 8860 and 9900
same,cell count,[14]; [22],11400 and 10400 and 11200
same,z-score,[8]; [17],0.757 (inactive) and -0.0978 (inactive)
same,z-score,[8]; [18],0.573 and 0.405
same,remaining NAD,[9],10 nM (inactive)
same,luciferase signal,[10],72 AU (inactive)
same,z-score,[11],0.5 (inactive) and 0.93 (inactive)
same,log fold change Tl+ flux,F380Y,-0.0272 (inactive)
same,log fold change Tl+ flux,F380Y/beta2Delta,-0.0244 (inactive)
same,log fold change Tl+ flux,[12],-0.00699 (inactive)
same,log fold change Tl+ flux,R275C,-0.096 (active)
same,log fold change Tl+ flux,R275C/beta1,0.0207 (inactive)
same,log fold change Tl+ flux,R275C/beta2Delta,-0.0292 (inactive)
COc1cc(-c2coc3cc(OCc4ccccc4)c(OC)c(O)c3c2=O)cc(OCc2ccccc2)c1OC,inhibition,[1],16.5% (inactive)
same,red/green cell ratio (normalised),[7],0.82 (inactive)
same,normalised cell number,[7]; [15],1.05
same,normalised cell number,[7]; [16],0.86
CON=C(C(=O)NC1C(=O)N2C(C(=O)O)=C(COC(C)=O)CSC12)c1csc(N)n1 (centres undefined),parasite load remaining,[13],73.2% (inactive)
same,viability,[13],130%
same,fluorescence ratio,[2],1.03 (inactive)
same,inhibition,[3],4.09% (inactive)
same,inhibition,[4],36.1% (active)
same,fluorescence ratio,[5],1.03 (inactive)
same,inhibition,[1],-1.56% (inactive)
same,fold change,[14]; [19],0.991 (inactive)
same,fold change,[14]; [20],2.86
same,cell count,[14]; [21],11400
same,cell count,[14]; [22],11500
same,z-score,[11],0.145 (inactive)
same,log fold change Tl+ flux,F380Y,-0.0263 (inactive)
same,log fold change Tl+ flux,F380Y/beta2Delta,0.0186 (inactive)
same,log fold change Tl+ flux,[12],-0.0048 (inactive)
same,log fold change Tl+ flux,R275C,0.0263 (inactive)
same,log fold change Tl+ flux,R275C/beta1,-0.0272 (inactive)
same,log fold change Tl+ flux,R275C/beta2Delta,-0.0298 (inactive)
CC[C@H](/C=C/C(C)C1CCC2C3CCC4=CC(=O)CC[C@]4(C)C3CC[C@]12C)C(C)C (some centres undefined),inhibition,[1],11.4% (inactive)
same,red/green cell ratio (normalised),[7],0.98 (inactive)
same,normalised cell number,[7]; [15],0.99
same,normalised cell number,[7]; [16],0.97
COc1ccc(-c2oc3c(CC=C(C)C)c(O[C@@H]4O[C@H](CO)[C@@H](O)[C@H](O)[C@H]4O)cc(O)c3c(=O)c2O[C@@H]2O[C@@H](C)[C@H](O)[C@@H](O)[C@H]2O)cc1,parasite load remaining,[13],70.8% (inactive)
same,viability,[13],68.9%
same,fluorescence ratio,[2],1 (inactive)
same,inhibition,[3],-9.9% (inactive)
same,inhibition,[4],-2.41% (inactive)
same,fluorescence ratio,[5],0.98 (inactive)
same,inhibition,[1],4.03% (inactive)
same,mean signal,[6],233 (inactive)
same,red/green cell ratio (normalised),[7],1.12 (inactive)
same,normalised cell number,[7]; [15],1.01
same,normalised cell number,[7]; [16],1.13
same,luciferase signal,[10],48 AU (inactive)
same,log fold change Tl+ flux,F380Y,0.00269 (inactive)
same,log fold change Tl+ flux,F380Y/beta2Delta,-0.0493 (inactive)
same,log fold change Tl+ flux,[12],-0.0341 (inactive)
same,log fold change Tl+ flux,R275C,-0.04 (inactive)
same,log fold change Tl+ flux,R275C/beta1,0.009 (inactive)
same,log fold change Tl+ flux,R275C/beta2Delta,-0.0522 (inactive)
CC1=C(CCC(=O)O)c2cc3nc(cc4[nH]c(cc5[nH]c(cc1n2)c(C)c5C(C)O)c(C)c4C(C)O)C(C)=C3CCC(=O)O (centres undefined),inhibition,[1],12.1% (inactive)
same,red/green cell ratio (normalised),[7],1.39 (inactive)
same,normalised cell number,[7]; [15],0.93
same,normalised cell number,[7]; [16],1.29
COc1cc2c(cc1OC)C1C(=O)c3c(cc4c(c3O)C=CC(C)(C)O4)OC1CO2 (centres undefined),inhibition,[1],7.64% (inactive)
same,red/green cell ratio (normalised),[7],0.76 (inactive)
same,normalised cell number,[7]; [15],1.04
same,normalised cell number,[7]; [16],0.79
CN(C)CCC(c1ccc(Cl)cc1)c1ccccn1 (centres undefined),fluorescence ratio,[2],1.05 (inactive)
same,inhibition,[3],-1.98% (inactive)
same,inhibition,[4],-3.95% (inactive)
same,fluorescence ratio,[5],1.02 (inactive)
same,inhibition,[1],14.7% (inactive)
same,mean signal,[6],225 (inactive)
same,red/green cell ratio (normalised),[7],1.02 (inactive)
same,normalised cell number,[7]; [15],0.91
same,normalised cell number,[7]; [16],0.93
same,z-score,[8]; [17],-0.0722 (inactive) and 0.91 (inactive) and 0.217 (inactive)
same,z-score,[8]; [18],0.675 and 0.216 and -0.121
same,remaining NAD,[9],10 nM (inactive)
same,log fold change Tl+ flux,F380Y,0.0819 (inactive)
same,log fold change Tl+ flux,F380Y/beta2Delta,0.0184 (inactive)
same,log fold change Tl+ flux,[12],-0.0284 (inactive)
same,log fold change Tl+ flux,R275C,-0.059 (inactive)
same,log fold change Tl+ flux,R275C/beta1,0.0906 (active)
same,log fold change Tl+ flux,R275C/beta2Delta,0.0118 (inactive)
CC1(C)S[C@@H]2[C@H](NC(=O)[C@H](N)c3ccc(O)cc3)C(=O)N2[C@H]1C(=O)O,parasite load remaining,[13],78% (inactive) and 120% (inactive) and 88.8% (inactive)
same,viability,[13],117% and 121% and 76%
same,fluorescence ratio,[2],1.01 (inactive)
same,inhibition,[3],-4.09% (inactive)
same,inhibition,[4],7.91% (inactive)
same,fluorescence ratio,[5],1 (inactive)
same,inhibition,[1],8.62% (inactive)
same,mean signal,[6],239 (inactive)
same,fold change,[14]; [19],0.943 (inactive) and 0.821 (inactive)
same,fold change,[14]; [20],1.29 and 1.62
same,cell count,[14]; [21],10300 and 8970
same,cell count,[14]; [22],10900
same,z-score,[8]; [17],0.664 (inactive)
same,z-score,[8]; [18],0.115
same,remaining NAD,[9],10 nM (inactive)
same,luciferase signal,[10],56 AU (inactive)
same,z-score,[11],0.84 (inactive)
same,log fold change Tl+ flux,F380Y,-0.0516 (inactive)
same,log fold change Tl+ flux,F380Y/beta2Delta,-0.0816 (active)
same,log fold change Tl+ flux,[12],0.0259 (inactive)
same,log fold change Tl+ flux,R275C,0.00882 (inactive)
same,log fold change Tl+ flux,R275C/beta1,0.0045 (inactive)
same,log fold change Tl+ flux,R275C/beta2Delta,-0.0233 (inactive)
